# Measured values from paper PMC7862700, “An all-to-all approach to the identification of sequence-specific readers for epigenetic DNA modifications on cytosine”.
# Assays:
# Assay in all cases: DAPPL (digital affinity profiling via proximity ligation, sequencing); 10 mM Tris-HCl pH 7.5, 50 mM NaCl, 1 mM DTT, 4% glycerol, room temperature, 30 min; GST-TFs on glutathione beads, 16-mer random dsDNA library, 0.1% formaldehyde crosslink after washing; high values mean tight binding
# Details in all cases: protein: recombinant; tags: N-terminal GST; dsDNA, one strand shown
# ELK4 = target: T1, ELK4 (Homo sapiens, UniProt P28324-2 1-405)
# T1 sequence: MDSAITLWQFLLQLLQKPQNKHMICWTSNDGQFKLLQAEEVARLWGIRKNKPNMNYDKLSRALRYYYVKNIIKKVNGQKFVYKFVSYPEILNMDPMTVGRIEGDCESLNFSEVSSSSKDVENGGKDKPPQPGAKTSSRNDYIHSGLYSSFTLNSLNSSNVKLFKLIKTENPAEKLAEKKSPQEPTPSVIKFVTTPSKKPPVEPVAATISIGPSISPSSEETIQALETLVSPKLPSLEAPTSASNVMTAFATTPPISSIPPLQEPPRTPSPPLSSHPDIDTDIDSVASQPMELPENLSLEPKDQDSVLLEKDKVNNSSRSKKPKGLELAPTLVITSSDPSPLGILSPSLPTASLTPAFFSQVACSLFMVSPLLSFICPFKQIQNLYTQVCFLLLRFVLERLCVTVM
# In short: (§1)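 Binding signal is defined as a hexamer's read frequency for one factor over its frequency for the tag-only sample. To obtain reads, GST-fused human transcription factors were expressed in yeast, captured on glutathione beads, barcoded with DNA and pooled with that sample. Pools met 200 nmole of a 16-mer random double-stranded DNA library in Tris/NaCl/DTT/glycerol buffer for 30 min at room temperature before washing, 0.1% formaldehyde crosslinking, proximity ligation (BsaI/T4 ligase, 1 h, 37 °C), PCR and Illumina NextSeq500 sequencing.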
# ELF3 = target: T2, ELF3 (Homo sapiens, UniProt P78545 1-371)
# T2 sequence: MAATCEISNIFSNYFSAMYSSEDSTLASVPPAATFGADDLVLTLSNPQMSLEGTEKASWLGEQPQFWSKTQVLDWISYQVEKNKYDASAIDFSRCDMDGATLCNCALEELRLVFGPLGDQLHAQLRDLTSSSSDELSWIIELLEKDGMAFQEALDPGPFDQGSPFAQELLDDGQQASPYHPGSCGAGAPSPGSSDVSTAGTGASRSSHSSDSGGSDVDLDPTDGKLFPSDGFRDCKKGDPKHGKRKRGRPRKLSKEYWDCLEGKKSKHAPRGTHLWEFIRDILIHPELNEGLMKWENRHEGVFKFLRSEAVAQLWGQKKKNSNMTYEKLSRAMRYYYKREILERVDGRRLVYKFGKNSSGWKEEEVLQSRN
# In short: as §1
# ERF = target: T3, ERF (Homo sapiens, UniProt P50548 1-548)
# T3 sequence: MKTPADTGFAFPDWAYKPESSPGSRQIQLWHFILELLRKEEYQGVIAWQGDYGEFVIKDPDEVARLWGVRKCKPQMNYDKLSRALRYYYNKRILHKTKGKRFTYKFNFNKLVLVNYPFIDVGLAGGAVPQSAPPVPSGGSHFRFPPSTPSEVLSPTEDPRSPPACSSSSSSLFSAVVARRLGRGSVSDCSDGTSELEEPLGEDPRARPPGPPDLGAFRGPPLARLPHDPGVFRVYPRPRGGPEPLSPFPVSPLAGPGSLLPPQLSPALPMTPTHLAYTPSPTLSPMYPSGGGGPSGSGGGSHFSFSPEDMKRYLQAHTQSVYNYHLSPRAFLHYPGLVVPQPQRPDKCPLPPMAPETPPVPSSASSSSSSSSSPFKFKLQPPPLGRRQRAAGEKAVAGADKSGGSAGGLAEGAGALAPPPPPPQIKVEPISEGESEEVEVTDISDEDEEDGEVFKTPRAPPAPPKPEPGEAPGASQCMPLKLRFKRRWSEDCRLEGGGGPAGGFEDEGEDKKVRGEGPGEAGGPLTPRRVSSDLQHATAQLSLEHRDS
# In short: as §1
# ETV3L = target: T4, ETV3L (Homo sapiens, UniProt Q6ZN32 1-361)
# T4 sequence: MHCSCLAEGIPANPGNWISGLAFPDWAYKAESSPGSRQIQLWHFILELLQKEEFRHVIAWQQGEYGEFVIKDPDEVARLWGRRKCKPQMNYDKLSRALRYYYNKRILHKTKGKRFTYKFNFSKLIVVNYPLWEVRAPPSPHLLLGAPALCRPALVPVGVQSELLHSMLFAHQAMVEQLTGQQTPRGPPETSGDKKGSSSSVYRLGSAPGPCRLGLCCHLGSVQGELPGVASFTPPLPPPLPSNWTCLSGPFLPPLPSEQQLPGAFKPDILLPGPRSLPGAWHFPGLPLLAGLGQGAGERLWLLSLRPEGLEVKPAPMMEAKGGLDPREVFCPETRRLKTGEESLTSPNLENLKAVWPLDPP
# In short: as §1
# ETS2 = target: T5, ETS2 (Homo sapiens, UniProt P15036 1-469)
# T5 sequence: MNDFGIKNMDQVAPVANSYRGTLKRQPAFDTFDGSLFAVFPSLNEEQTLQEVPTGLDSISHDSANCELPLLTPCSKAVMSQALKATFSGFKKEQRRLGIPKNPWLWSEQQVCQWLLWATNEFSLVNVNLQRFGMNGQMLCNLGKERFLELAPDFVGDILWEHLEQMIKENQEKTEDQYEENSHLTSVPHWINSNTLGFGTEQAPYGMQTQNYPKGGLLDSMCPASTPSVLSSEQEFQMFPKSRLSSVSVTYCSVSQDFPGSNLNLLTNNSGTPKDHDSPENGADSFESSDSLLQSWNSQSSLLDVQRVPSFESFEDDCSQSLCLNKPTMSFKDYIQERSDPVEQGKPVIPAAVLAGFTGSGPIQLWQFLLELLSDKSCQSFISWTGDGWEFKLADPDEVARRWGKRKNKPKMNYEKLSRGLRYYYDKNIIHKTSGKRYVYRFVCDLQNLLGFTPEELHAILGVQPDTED
# In short: as §1
# SPDEF = target: T6, SPDEF (Homo sapiens, UniProt O95238 1-335)
# T6 sequence: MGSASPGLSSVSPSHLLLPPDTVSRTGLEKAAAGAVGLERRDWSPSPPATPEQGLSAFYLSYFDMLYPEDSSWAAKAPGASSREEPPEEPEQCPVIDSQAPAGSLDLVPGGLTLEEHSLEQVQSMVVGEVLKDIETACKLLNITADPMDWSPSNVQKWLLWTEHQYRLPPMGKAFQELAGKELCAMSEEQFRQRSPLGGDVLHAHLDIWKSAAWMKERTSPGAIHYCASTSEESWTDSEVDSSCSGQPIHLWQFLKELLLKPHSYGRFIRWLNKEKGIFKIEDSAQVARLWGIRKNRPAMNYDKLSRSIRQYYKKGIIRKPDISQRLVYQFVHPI
# In short: as §1
# ETV7 = target: T7, ETV7 (Homo sapiens, UniProt Q9Y603 1-341)
# T7 sequence: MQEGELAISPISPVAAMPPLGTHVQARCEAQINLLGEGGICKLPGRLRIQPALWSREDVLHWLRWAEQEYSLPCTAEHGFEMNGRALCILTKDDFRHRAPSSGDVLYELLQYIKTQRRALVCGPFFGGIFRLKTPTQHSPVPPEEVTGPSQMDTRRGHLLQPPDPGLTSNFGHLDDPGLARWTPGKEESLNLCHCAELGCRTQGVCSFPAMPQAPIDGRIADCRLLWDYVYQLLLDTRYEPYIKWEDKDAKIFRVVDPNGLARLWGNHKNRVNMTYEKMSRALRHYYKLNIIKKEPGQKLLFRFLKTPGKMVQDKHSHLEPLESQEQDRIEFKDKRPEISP
# In short: as §1
# ETV3 = target: T8, ETV3 (Homo sapiens, UniProt P41162-2 1-143)
# T8 sequence: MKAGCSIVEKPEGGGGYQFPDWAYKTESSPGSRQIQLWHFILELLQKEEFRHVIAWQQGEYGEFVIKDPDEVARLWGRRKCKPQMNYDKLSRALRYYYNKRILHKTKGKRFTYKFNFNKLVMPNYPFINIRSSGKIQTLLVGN
# In short: as §1
# ETV6 = ETV6 (Homo sapiens, UniProt P41212 1-452)
# ETV6, sequence (P41212 whole entry): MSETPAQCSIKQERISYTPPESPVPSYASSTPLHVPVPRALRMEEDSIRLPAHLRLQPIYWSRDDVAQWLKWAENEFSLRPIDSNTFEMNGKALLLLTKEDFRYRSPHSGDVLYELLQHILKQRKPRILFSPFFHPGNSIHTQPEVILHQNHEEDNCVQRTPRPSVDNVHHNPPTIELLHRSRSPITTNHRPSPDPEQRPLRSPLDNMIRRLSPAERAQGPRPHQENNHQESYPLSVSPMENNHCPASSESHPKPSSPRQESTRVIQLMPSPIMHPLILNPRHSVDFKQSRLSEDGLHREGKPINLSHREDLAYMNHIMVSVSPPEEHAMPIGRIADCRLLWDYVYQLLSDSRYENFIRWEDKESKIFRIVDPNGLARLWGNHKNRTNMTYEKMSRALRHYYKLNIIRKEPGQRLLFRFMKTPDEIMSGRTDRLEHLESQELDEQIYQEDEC
# In short: as §1
sequence,measurement,setting,value
TTAGAT,binding signal,ELK4,"1.23 fold enrichment (6-mer frequency, TF over GST control)"
same,binding signal,ELF3,"1.05 fold enrichment (6-mer frequency, TF over GST control)"
same,binding signal,ERF,"1.21 fold enrichment (6-mer frequency, TF over GST control)"
same,binding signal,ETV3L,"1.04 fold enrichment (6-mer frequency, TF over GST control)"
same,binding signal,ETS2,"1.01 fold enrichment (6-mer frequency, TF over GST control)"
same,binding signal,SPDEF,"1.08 fold enrichment (6-mer frequency, TF over GST control)"
same,binding signal,ETV7,"1.03 fold enrichment (6-mer frequency, TF over GST control)"
same,binding signal,ETV3,"1.07 fold enrichment (6-mer frequency, TF over GST control)"
same,binding signal,ETV6,"1.03 fold enrichment (6-mer frequency, TF over GST control)"
